Compound activity from PubChem BioAssay.
The entries come from a sample that favours hits as a whole.
IDE exosite inh: exo-site inhibitors of human IDE, primary screen, biochemical, fluorescence anisotropy, probe displacement. Insulin-degrading enzyme (Homo sapiens), P14735. z-score at 20 µM. 6.3% of 17,000 active. AID 1259349, 2017. purified IDE, FL-6b probe fluorescence polarization; hits give low values;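 active = z-score of -3 or lower, meaning strong loss of probe binding signal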;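 note: His-tagged human IDE residues 42-1019 made in E. coli with 30 nM FL-6b probe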
Target sequence (P14735 42-1019 limits assumed): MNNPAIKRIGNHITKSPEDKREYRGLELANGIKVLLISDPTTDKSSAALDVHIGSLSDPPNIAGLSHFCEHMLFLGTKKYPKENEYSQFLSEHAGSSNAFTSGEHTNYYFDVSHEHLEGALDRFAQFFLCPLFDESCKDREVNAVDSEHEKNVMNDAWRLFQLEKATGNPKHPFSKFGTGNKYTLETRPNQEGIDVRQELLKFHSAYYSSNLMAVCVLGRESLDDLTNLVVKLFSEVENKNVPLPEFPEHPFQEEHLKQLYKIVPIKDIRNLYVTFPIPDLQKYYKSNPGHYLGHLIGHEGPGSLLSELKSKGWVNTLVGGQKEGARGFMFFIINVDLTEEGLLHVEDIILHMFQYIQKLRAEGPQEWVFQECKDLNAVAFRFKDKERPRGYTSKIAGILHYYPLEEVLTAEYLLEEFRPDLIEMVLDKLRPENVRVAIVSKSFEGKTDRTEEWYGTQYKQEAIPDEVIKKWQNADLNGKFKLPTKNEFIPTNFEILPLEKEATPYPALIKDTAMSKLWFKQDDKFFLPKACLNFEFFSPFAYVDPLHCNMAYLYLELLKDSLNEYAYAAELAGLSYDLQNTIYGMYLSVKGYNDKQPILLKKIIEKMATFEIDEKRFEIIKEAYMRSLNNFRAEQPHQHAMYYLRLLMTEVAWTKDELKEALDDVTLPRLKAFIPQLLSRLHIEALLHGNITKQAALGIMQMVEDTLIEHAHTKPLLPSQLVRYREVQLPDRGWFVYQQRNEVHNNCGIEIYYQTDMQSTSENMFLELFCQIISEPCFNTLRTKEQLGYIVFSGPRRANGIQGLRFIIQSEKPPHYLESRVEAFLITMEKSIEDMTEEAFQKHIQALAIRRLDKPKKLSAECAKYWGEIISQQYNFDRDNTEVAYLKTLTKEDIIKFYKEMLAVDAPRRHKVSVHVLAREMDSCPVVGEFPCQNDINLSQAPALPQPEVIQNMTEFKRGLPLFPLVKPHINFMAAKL
Of the large screens only hits and unclear results are named; the others gave an inactive call; ! = repeats disagree.

Cc1ccc(-c2ccc([C@@H]3[C@@H](CO)N4C(=O)CN(C(=O)CN5CCOCC5)C[C@@H]34)cc2)cc1	none
COc1ccc(C#Cc2ccc([C@H]3[C@@H](CO)N4CCCCN(C(=O)c5ccncc5)C[C@H]34)cc2)cc1	none
Cc1cccc(-c2ccc([C@H]3[C@H](CO)N4C(=O)CN(C(=O)Cc5ccccn5)C[C@@H]34)cc2)c1	IDE exosite inh -6.9
O=C(c1ccc2c(c1)OCO2)N1CC(=O)N2[C@H](CO)[C@@H](c3ccc(-c4ccccc4)cc3)[C@H]2C1	none
CCS(=O)(=O)N1CCCCN2[C@@H](CO)[C@H](c3ccc(-c4ccccc4F)cc3)[C@@H]2C1	none
COc1ccccc1-c1ccc([C@H]2[C@@H](C#N)N(C(=O)C3CCOCC3)[C@H]2CO)cc1	IDE exosite inh -6.9
CCC(=O)N1CC(=O)N2[C@@H](CO)[C@H](c3ccc(C#CC(C)C)cc3)[C@@H]2C1	none
COc1ccccc1C#Cc1ccc([C@H]2[C@@H](CO)N3CCCCN(S(C)(=O)=O)C[C@@H]23)cc1	IDE exosite inh -10
C[C@H]1CN([C@@H](C)CO)C(=O)c2ccccc2-c2ccccc2CO[C@@H]1CN(C)C(=O)Nc1cccc(Cl)c1Cl	none
COCC(=O)N1CCCCN2[C@H](CO)[C@@H](c3ccc(-c4cccc(C)c4)cc3)[C@H]2C1	none
CC(C)CC#Cc1ccc([C@H]2[C@@H](CO)N3C(=O)CN(C(=O)NC(C)C)C[C@@H]23)cc1	none
O=C(c1ccccn1)N1CC(=O)N2[C@H](C1)[C@H](c1ccc(-c3cccc(F)c3)cc1)[C@@H]2CO	none
COc1ccc(C[C@@H]2CCn3nncc3COC[C@H](CC(C)C)NC2=O)cc1	none
O=S(=O)(Cc1ccccc1)N1CCCCN2[C@H](CO)[C@@H](c3ccc(C#Cc4ccccc4)cc3)[C@@H]2C1	none
CCCNC(=O)N1C[C@H](O)COC[C@H]2O[C@@H](CC(=O)OC)CC[C@@H]21	none
COCC(=O)N1CCCCN2[C@H](CO)[C@H](c3ccc(-c4ccc(C)cc4)cc3)[C@H]2C1	none
O=C(Nc1ccc2c(c1)[C@H]1C[C@@H](CC(=O)N3CCCCC3)O[C@H](CO)[C@H]1O2)NC1CCCCC1	none
COC(=O)[C@H]1[C@H](CO)[C@H]2Cn3c(ccc(-c4ccncc4)c3=O)[C@H]2N1Cc1ccccc1F	none
N#C[C@H]1[C@@H](c2ccc(C3=CCCC3)cc2)[C@H](CO)N1C(=O)NC1CCCCC1	none
CCC(=O)N1CC(=O)N2[C@H](CO)[C@H](c3ccc(-c4ccccc4F)cc3)[C@H]2C1	IDE exosite inh -7.4
COc1ccc(-c2ccc([C@H]3[C@@H](CO)N4C(=O)CNC[C@@H]34)cc2)cc1	none
N#C[C@H]1[C@H](c2ccc(-c3ccccc3F)cc2)[C@H](CO)N1C(=O)C1CCC1	IDE exosite inh -3.1
N#Cc1cccc(-c2ccc(C3[C@@H]4CN(Cc5ccccc5)C[C@H]3N4)cc2)c1 (some centres undefined)	none
CCCC#Cc1ccc([C@H]2[C@H]3CN(C(=O)c4cccc(F)c4)CC(=O)N3[C@H]2CO)cc1	none
O=C(O)C[C@@H]1C=C[C@H](NC(=O)Nc2cc(F)ccc2F)[C@@H](CO)O1	none
CN(C[C@H]1[C@H](c2ccccc2)[C@@H](CO)N1C(=O)c1ccccc1)C(=O)C1CCC1	none
COc1ccccc1CN1C[C@@H]2N[C@H](C1)C2c1ccc(-c2cccc(C#N)c2)cc1 (some centres undefined)	IDE exosite inh -4!
COc1cccc(S(=O)(=O)N2C[C@H](O)COC[C@H]3O[C@H](CC(=O)NCCCN4CCOCC4)CC[C@@H]32)c1	none
O=C(Cc1ccccn1)N1CC(=O)N2[C@@H](CO)[C@@H](c3ccc(-c4ccccc4)cc3)[C@@H]2C1	IDE exosite inh -5.6
N#C[C@H]1[C@H](c2ccc(-c3cccnc3)cc2)[C@H](CO)N1C(=O)C1CC1	none
CCN1[C@@H]2Cn3c(ccc(-c4ccccc4OC)c3=O)[C@H]1[C@@H](C(=O)NCc1ccccn1)[C@@H]2CO	none
O=C(Nc1ccccc1F)N1CCCCN2[C@H](C1)[C@H](c1ccc(C#Cc3ccccc3)cc1)[C@@H]2CO	none
Cc1ccc(-c2ccc([C@H]3[C@@H](CO)N4C(=O)CN(C(=O)NC(C)C)C[C@@H]34)cc2)cc1	none
C/C=C/c1ccc([C@@H]2[C@H]3CN(C(=O)Nc4ccccc4F)CC(=O)N3[C@H]2CO)cc1	none
Cc1ccc(-c2ccc([C@@H]3[C@@H](CO)N4C(=O)CN(C(=O)Cc5ccccn5)C[C@@H]34)cc2)cc1	none
CCS(=O)(=O)N1CC2(CN(Cc3ccc4c(c3)OCO4)[C@@H](CO)c3c2c2ccc(OC)cc2n3C)C1	none
C/C=C/c1ccc([C@@H]2[C@@H](CN(C)C(=O)CC)N(S(C)(=O)=O)[C@H]2CO)cc1	none
O=C(c1cnccn1)N1CC(=O)N2[C@H](CO)[C@H](c3ccc(-c4ccccc4)cc3)[C@@H]2C1	none
Cc1noc(C)c1S(=O)(=O)N(C)C[C@H]1OCc2ccccc2-c2c(n(C)c3ccccc23)C(=O)N([C@@H](C)CO)C[C@H]1C	none
COc1ccc(-c2ccc(C3[C@@H]4CN(C(=O)c5cnccn5)C[C@H]3N4)cc2)cc1 (some centres undefined)	none
O=C1CN(Cc2ccccc2)C[C@@H]2[C@H](c3ccc(-c4ccccc4F)cc3)[C@H](CO)N12	none
N#C[C@@H]1[C@H](c2ccccc2C2=CCCC2)[C@@H](CO)N1C(=O)C1CC1	none
O=C(C1CCC1)N1CC(=O)N2[C@H](CO)[C@@H](c3ccc(-c4cccnc4)cc3)[C@@H]2C1	none
Cc1cccc(-c2ccc(C3[C@@H]4CN(C(=O)c5ccncc5)C[C@H]3N4)cc2)c1 (some centres undefined)	none
COc1ccccc1-c1ccc(C2[C@@H]3CN(C(=O)c4ccncc4)C[C@H]2N3)cc1 (some centres undefined)	IDE exosite inh -7.3!
COc1cccc(-c2ccc([C@@H]3[C@@H](CO)N4C(=O)CN(C(=O)NC(C)C)C[C@H]34)cc2)c1	IDE exosite inh -3.5
O=C(Cc1ccccc1)N1CC(=O)N2[C@H](CO)[C@@H](c3ccc(C#CCc4ccccc4)cc3)[C@@H]2C1	none
COc1ccccc1CN1C[C@@H]2N[C@H](C1)C2c1ccc(-c2ccncc2)cc1 (some centres undefined)	none
CCCC#Cc1ccc([C@H]2[C@@H](CO)N(S(C)(=O)=O)[C@H]2C#N)cc1	none
CCC(=O)N1CC(=O)N2[C@H](C1)[C@H](c1ccc(-c3cccc(C(=O)N(C)C)c3)cc1)[C@@H]2CO	none
Cc1cccc(-c2ccc([C@H]3[C@@H](CO)N4C(=O)CN(C(=O)c5ccc6c(c5)OCO6)C[C@@H]34)cc2)c1	IDE exosite inh -3.1
CN1[C@H](CO)[C@H]2c3ccccc3N(C(=O)Nc3cc(F)ccc3F)C[C@H]21	none
C/C=C/c1ccc([C@H]2[C@H]3CN(C(=O)Nc4ccccc4F)CCCCN3[C@H]2CO)cc1	none
COc1ccc(-c2ccc([C@@H]3[C@H](C#N)N(C(=O)c4cccnc4)[C@H]3CO)cc2)cc1	none
O=C(c1ccccc1F)N1CC(=O)N2[C@@H](CO)[C@H](c3ccc(-c4ccccc4)cc3)[C@@H]2C1	none
CCCNC(=O)Nc1ccc2c(c1)OC[C@H](C)N(C(=O)C1CCOCC1)C[C@H](C)[C@H](OC)CN(C)C2=O	none
Cc1ccccc1-c1ccc([C@@H]2[C@H](CO)N3CCCCN(CC4CCOCC4)C[C@@H]23)cc1	IDE exosite inh -5.5
